# Measurements: publication PMC7862700, “An all-to-all approach to the identification of sequence-specific readers for epigenetic DNA modifications on cytosine”
# Assays:
# Experiment in all cases: DAPPL (digital affinity profiling via proximity ligation, sequencing); 10 mM Tris-HCl pH 7.5, 50 mM NaCl, 1 mM DTT, 4% glycerol, room temperature, 30 min; GST-TFs on glutathione beads, 16-mer random dsDNA library, 0.1% formaldehyde crosslink after washing; high values mean tight binding
# [1] = target: T1, FEV (Homo sapiens, UniProt Q99581 1-238); conditions: protein: recombinant; tags: N-terminal GST; dsDNA, one strand shown
# T1 sequence: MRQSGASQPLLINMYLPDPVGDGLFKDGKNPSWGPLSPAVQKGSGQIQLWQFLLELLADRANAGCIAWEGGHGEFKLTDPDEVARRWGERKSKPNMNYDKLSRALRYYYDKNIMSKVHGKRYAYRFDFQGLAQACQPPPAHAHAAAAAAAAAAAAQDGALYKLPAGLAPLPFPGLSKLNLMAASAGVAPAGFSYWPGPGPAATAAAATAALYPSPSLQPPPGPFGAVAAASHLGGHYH
# In short: (§1)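 In yeast, human transcription factors were expressed with a GST fusion, then pulled down on glutathione beads and given DNA barcodes. Pooled with a tag-only sample, they were exposed to 200 nmole of a 16-mer random double-stranded DNA library (Tris/NaCl/DTT/glycerol buffer, room temperature, 30 min), washed, crosslinked with 0.1% formaldehyde, proximity-ligated using BsaI/T4 ligase for 1 h at 37 °C, PCR-amplified and read on an Illumina NextSeq500. Each hexamer's frequency of reads for a factor, divided by the matching frequency for the tag-only sample, gives the binding signal.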
# [2] = target: ETV5 (Homo sapiens, UniProt P41161 1-510); conditions: protein: recombinant; tags: N-terminal GST; dsDNA, one strand shown
# In short: as §1
# [3] = target: HSF1 (Homo sapiens, UniProt Q00613 1-529); conditions: protein: recombinant; tags: N-terminal GST; chain copies: 3; dsDNA, one strand shown
# In short: as §1
# [4] = target: T2, SPIC (Homo sapiens, UniProt Q8N5J4 1-248); conditions: protein: recombinant; tags: N-terminal GST; dsDNA, one strand shown
# T2 sequence: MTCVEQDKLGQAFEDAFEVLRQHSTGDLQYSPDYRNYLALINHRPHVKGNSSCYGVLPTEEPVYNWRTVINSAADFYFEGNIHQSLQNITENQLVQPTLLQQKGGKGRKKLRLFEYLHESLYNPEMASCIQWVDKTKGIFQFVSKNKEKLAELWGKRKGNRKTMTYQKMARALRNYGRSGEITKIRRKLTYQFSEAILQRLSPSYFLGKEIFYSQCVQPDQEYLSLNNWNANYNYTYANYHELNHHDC
# In short: as §1
# [5] = target: ELF4 (Homo sapiens, UniProt Q99607 1-663); conditions: protein: recombinant; tags: N-terminal GST; dsDNA, one strand shown
# In short: as §1
# [6] = target: T3, ELK4 (Homo sapiens, UniProt P28324-2 1-405); conditions: protein: recombinant; tags: N-terminal GST; dsDNA, one strand shown
# T3 sequence: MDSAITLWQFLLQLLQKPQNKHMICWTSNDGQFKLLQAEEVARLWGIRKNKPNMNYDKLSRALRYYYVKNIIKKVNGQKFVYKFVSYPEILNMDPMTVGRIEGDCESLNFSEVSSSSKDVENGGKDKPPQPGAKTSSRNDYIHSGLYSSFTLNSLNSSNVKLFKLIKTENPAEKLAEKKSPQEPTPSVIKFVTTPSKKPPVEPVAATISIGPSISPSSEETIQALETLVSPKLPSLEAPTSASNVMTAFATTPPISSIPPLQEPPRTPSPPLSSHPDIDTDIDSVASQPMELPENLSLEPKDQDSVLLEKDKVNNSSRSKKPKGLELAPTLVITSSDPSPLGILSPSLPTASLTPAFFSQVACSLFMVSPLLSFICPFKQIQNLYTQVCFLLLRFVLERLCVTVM
# In short: as §1
# [7] = target: T4, ETV2 (Homo sapiens, UniProt O00321 1-342); conditions: protein: recombinant; tags: N-terminal GST; dsDNA, one strand shown
# T4 sequence: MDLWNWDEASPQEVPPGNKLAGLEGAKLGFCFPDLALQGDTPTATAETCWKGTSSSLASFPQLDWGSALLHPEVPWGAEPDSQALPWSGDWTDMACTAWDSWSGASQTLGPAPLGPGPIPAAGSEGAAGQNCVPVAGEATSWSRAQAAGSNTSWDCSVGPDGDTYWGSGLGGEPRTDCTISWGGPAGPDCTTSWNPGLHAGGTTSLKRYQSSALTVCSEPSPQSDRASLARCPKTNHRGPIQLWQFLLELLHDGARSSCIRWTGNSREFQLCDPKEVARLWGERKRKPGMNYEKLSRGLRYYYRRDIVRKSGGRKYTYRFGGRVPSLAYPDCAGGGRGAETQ
# In short: as §1
# [8] = target: T5, ELF3 (Homo sapiens, UniProt P78545 1-371); conditions: protein: recombinant; tags: N-terminal GST; dsDNA, one strand shown
# T5 sequence: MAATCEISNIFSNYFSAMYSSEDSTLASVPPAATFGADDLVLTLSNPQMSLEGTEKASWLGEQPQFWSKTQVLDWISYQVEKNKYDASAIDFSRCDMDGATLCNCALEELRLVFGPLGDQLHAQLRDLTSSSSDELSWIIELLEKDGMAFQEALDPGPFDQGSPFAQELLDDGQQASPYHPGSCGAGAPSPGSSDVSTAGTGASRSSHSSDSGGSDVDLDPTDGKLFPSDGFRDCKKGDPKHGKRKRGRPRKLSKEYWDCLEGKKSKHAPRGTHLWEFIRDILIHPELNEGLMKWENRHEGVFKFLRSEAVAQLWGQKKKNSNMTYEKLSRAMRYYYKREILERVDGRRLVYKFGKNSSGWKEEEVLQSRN
# In short: as §1
# [9] = target: ETV1 (Homo sapiens, UniProt P50549 1-477); conditions: protein: recombinant; tags: N-terminal GST; dsDNA, one strand shown
# In short: as §1
# [10] = target: T6, ERF (Homo sapiens, UniProt P50548 1-548); conditions: protein: recombinant; tags: N-terminal GST; dsDNA, one strand shown
# T6 sequence: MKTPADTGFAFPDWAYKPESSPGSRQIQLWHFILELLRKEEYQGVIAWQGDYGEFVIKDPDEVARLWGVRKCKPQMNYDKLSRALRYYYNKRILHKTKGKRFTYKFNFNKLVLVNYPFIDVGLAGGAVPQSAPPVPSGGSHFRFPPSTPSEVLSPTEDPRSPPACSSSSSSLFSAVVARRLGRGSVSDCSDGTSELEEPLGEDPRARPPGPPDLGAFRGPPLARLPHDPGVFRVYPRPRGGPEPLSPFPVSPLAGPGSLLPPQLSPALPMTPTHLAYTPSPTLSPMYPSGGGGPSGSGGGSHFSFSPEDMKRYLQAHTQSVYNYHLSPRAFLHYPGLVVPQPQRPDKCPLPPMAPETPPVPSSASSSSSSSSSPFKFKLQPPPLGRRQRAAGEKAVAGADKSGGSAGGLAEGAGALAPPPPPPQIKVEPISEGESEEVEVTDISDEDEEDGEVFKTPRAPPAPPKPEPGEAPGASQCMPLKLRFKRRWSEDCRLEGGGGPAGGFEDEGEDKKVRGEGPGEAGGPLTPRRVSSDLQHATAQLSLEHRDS
# In short: as §1
# [11] = target: T7, ETV3L (Homo sapiens, UniProt Q6ZN32 1-361); conditions: protein: recombinant; tags: N-terminal GST; dsDNA, one strand shown
# T7 sequence: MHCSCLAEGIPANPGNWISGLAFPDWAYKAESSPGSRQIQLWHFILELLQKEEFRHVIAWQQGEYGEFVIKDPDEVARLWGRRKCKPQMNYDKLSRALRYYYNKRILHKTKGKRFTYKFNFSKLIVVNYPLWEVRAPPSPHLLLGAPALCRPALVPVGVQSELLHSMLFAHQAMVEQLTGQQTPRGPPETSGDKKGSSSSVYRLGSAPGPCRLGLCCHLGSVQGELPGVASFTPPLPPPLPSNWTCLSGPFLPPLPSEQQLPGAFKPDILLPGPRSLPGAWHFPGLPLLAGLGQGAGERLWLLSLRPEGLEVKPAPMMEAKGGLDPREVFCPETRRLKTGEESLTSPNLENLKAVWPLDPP
# In short: as §1
# [12] = target: T8, ETS2 (Homo sapiens, UniProt P15036 1-469); conditions: protein: recombinant; tags: N-terminal GST; dsDNA, one strand shown
# T8 sequence: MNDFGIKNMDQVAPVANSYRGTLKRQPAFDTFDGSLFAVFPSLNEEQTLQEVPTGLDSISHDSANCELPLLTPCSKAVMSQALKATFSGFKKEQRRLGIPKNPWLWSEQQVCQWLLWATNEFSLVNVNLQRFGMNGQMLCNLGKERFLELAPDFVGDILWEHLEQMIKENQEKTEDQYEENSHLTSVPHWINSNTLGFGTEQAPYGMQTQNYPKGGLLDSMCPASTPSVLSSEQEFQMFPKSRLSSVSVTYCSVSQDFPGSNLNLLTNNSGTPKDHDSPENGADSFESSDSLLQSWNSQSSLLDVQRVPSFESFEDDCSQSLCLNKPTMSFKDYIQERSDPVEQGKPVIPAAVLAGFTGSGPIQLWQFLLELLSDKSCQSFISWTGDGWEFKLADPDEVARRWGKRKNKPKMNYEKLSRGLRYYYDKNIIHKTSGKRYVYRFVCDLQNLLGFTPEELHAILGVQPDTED
# In short: as §1
# [13] = target: T9, SPDEF (Homo sapiens, UniProt O95238 1-335); conditions: protein: recombinant; tags: N-terminal GST; dsDNA, one strand shown
# T9 sequence: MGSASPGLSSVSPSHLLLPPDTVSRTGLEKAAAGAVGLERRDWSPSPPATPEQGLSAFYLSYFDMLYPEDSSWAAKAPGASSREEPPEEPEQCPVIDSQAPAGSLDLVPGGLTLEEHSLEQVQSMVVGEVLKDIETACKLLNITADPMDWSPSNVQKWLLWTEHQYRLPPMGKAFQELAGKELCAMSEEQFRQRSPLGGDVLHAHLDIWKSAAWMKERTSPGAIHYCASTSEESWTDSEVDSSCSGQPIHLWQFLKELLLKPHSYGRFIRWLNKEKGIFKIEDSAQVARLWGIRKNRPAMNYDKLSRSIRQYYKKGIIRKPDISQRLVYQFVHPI
# In short: as §1
# [14] = target: T10, ETV7 (Homo sapiens, UniProt Q9Y603 1-341); conditions: protein: recombinant; tags: N-terminal GST; dsDNA, one strand shown
# T10 sequence: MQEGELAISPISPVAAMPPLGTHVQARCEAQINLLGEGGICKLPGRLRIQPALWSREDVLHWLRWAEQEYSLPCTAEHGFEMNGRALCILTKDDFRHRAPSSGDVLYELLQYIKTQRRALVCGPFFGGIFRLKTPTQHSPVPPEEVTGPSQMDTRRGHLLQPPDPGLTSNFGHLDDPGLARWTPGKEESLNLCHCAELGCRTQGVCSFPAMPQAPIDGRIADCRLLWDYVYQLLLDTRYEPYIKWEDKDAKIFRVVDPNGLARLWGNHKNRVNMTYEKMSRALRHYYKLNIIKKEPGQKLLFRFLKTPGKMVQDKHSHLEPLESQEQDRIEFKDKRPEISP
# In short: as §1
# [15] = target: T11, ELF5 (Homo sapiens, UniProt Q9UKW6-2 1-255); conditions: protein: recombinant; tags: N-terminal GST; dsDNA, one strand shown
# T11 sequence: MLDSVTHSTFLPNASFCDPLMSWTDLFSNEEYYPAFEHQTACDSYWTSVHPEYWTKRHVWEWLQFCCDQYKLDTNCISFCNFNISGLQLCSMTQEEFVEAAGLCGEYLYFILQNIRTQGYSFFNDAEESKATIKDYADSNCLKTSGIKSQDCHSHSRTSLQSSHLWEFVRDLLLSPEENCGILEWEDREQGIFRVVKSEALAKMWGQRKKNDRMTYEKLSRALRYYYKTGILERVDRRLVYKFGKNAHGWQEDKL
# In short: as §1
# [16] = target: T12, ETV3 (Homo sapiens, UniProt P41162-2 1-143); conditions: protein: recombinant; tags: N-terminal GST; dsDNA, one strand shown
# T12 sequence: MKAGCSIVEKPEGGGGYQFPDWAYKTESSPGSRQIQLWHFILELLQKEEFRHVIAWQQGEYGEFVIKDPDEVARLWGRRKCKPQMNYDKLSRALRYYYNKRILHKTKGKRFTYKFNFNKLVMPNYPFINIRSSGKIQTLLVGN
# In short: as §1
# [17] = target: ETV6 (Homo sapiens, UniProt P41212 1-452); conditions: protein: recombinant; tags: N-terminal GST; dsDNA, one strand shown
# In short: as §1
# Sequence of HSF1 (Q00613 whole entry): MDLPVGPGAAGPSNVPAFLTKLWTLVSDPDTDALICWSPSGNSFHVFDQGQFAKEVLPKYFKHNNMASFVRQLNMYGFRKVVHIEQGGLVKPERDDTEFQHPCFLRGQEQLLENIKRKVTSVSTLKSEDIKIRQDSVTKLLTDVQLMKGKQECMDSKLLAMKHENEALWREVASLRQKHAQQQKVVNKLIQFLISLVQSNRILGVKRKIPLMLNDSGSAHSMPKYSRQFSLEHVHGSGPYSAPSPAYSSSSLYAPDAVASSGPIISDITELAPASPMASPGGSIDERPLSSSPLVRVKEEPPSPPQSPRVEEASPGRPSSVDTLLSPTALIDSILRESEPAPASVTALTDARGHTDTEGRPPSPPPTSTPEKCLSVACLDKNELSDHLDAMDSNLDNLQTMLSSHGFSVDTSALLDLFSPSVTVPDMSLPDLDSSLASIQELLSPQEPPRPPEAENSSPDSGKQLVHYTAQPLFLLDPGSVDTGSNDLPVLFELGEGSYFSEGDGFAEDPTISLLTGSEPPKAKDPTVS
# Sequence of ETV5 (P41161 whole entry): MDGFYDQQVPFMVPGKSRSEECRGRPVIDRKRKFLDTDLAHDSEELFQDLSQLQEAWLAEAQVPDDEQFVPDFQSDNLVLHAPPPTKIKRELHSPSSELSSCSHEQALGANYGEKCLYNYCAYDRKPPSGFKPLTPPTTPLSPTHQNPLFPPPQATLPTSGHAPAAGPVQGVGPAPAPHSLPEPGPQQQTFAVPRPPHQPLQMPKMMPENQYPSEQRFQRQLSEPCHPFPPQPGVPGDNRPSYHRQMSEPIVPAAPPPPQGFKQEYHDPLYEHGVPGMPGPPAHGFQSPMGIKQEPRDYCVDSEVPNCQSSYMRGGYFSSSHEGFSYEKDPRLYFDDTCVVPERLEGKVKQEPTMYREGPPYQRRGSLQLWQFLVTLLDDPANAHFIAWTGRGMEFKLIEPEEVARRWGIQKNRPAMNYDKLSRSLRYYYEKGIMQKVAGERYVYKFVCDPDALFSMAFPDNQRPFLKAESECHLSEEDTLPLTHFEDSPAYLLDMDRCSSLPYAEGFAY
# Sequence of ETV1 (P50549 whole entry): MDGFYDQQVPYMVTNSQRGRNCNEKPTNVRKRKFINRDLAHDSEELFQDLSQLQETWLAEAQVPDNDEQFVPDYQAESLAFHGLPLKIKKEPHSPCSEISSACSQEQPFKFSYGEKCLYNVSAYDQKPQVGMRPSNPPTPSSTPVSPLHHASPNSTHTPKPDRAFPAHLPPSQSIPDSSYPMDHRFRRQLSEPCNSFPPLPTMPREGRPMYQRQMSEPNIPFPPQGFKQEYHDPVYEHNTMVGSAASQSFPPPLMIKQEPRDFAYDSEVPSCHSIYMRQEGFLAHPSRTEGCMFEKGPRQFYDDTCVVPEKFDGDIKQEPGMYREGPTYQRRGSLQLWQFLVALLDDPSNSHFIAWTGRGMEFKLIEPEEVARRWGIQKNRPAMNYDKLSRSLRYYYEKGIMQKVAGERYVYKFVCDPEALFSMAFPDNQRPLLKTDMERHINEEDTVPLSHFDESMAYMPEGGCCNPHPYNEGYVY
# Sequence of ELF4 (Q99607 whole entry): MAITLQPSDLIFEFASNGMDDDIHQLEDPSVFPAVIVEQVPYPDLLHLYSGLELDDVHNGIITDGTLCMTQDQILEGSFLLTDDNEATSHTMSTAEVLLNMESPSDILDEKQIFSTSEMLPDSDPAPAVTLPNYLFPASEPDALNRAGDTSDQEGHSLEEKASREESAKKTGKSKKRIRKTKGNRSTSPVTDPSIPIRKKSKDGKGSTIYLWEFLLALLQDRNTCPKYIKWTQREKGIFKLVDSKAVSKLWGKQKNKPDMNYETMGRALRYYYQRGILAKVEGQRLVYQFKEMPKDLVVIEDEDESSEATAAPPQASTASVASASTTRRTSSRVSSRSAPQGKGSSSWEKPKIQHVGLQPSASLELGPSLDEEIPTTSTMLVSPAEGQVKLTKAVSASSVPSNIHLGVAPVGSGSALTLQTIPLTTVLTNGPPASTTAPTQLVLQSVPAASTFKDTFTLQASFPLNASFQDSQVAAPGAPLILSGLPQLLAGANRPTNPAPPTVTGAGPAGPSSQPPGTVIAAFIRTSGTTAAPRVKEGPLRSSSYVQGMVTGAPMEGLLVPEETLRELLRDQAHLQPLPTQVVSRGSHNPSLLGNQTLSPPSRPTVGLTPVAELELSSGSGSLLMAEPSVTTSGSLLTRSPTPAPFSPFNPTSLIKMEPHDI
# Sequence of ETV6 (P41212 whole entry): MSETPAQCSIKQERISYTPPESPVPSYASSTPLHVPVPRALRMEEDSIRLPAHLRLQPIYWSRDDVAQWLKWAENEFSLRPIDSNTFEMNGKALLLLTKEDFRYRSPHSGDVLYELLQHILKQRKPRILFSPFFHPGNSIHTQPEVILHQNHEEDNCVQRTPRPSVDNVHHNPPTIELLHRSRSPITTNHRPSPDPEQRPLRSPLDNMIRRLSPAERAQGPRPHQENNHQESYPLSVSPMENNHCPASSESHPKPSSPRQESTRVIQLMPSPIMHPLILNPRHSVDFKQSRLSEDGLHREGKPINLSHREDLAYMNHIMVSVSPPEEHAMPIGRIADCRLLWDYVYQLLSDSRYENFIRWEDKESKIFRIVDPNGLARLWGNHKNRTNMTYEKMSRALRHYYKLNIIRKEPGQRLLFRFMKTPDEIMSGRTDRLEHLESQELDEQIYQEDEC
sequence,measurement,setting,value
GCTATG,binding signal,[1],"1.15 fold enrichment (6-mer frequency, TF over GST control)"
same,binding signal,[2],"1.13 fold enrichment (6-mer frequency, TF over GST control)"
same,binding signal,[3],"1.07 fold enrichment (6-mer frequency, TF over GST control)"
same,binding signal,[4],"1.22 fold enrichment (6-mer frequency, TF over GST control)"
same,binding signal,[5],"1.08 fold enrichment (6-mer frequency, TF over GST control)"
same,binding signal,[6],"1.15 fold enrichment (6-mer frequency, TF over GST control)"
same,binding signal,[7],"1.38 fold enrichment (6-mer frequency, TF over GST control)"
same,binding signal,[8],"1.18 fold enrichment (6-mer frequency, TF over GST control)"
same,binding signal,[9],"1.17 fold enrichment (6-mer frequency, TF over GST control)"
same,binding signal,[10],"1.26 fold enrichment (6-mer frequency, TF over GST control)"
same,binding signal,[11],"1.16 fold enrichment (6-mer frequency, TF over GST control)"
same,binding signal,[12],"1.26 fold enrichment (6-mer frequency, TF over GST control)"
same,binding signal,[13],"1.23 fold enrichment (6-mer frequency, TF over GST control)"
same,binding signal,[14],"1.3 fold enrichment (6-mer frequency, TF over GST control)"
same,binding signal,[15],"1.14 fold enrichment (6-mer frequency, TF over GST control)"
same,binding signal,[16],"1.23 fold enrichment (6-mer frequency, TF over GST control)"
same,binding signal,[17],"1.1 fold enrichment (6-mer frequency, TF over GST control)"
